High-throughput results: PubChem BioAssay, National Center for Advancing Translational Sciences (NCATS)
Shown are actives, neighbours in structure and some others; about 2.9% of the full set was active somewhere.
D3 ag: qHTS of D3 Dopamine Receptor Agonist: qHTS; D3R DiscoveRx beta-arrestin cells, luminescence, 90 min; max activation, %; 410,000 compounds, 0.58% hits; AID 652048, 2013; in the data active means max activation above about 30%; further: 0% is about no effect
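Agonist-mode cell screen: cells plated at 1500/well and incubated overnight at 37 °C, then exposed to library compounds for 90 min at 37 °C. Detection reagent was added for 30–60 min at room temperature, and luminescence was read.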
DRD3 antagonist: qHTS of D3 Dopamine Receptor Antagonist: qHTS | D(3) dopamine receptor (Homo sapiens), P35462 | AID 652054, 2013 | 360,000 compounds, 2.5% hits | max response, negative = inhibition, % | D3R cells, DiscoveRx beta-arrestin luminescence, antagonist mode; hits give low values; in the data active means max response below about -50%; inconclusive means no clear call, values can overlap the other calls; further: on the % scale 0 is the no-effect control and ±100 the full control effect
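Cells plated overnight at 1500 cells/well, then exposed to library compounds with dopamine controls for 90 minutes at 37 degrees C. DiscoveRx reagent added for 30–60 minutes at room temperature; luminescence read, quantitative HTS format.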
a7 integrin act: qHTS for Activators of Integrin-Mediated Alleviation for Muscular Dystrophy; alpha7betagal myoblasts, beta-gal FDG fluorescence, 48 h; Potency, µM (doses to about 38.3 µM), without a hit: top-dose activation, most hits filed as activators; 350,000 compounds, 0.064% hits; AID 624291, 2012;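 further: potency means the concentration at half of the fitted maximal effect; 100% = response of the positive control SU9516; nearly all actives have a fitted effect of over 60% in size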
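Alpha7betagal+/- myoblasts (passage 13) were plated 16-24 hr, then exposed to compounds (1:260 dilution of DMSO stock) for 48 hours at 37C. After MPER lysis, β-galactosidase reporter activity was read as FDG fluorescence (ex 480/em 540) after 30 minutes.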
mIDH1 inhibitor: qHTS for Inhibitors of mutant isocitrate dehydrogenase 1 (IDH1): qHTS. Isocitrate dehydrogenase [NADP] cytoplasmic (Homo sapiens), O75874. IDH1-R132H enzyme, NADPH consumption, diaphorase/resazurin fluorescence. Potency, µM (titrated, usually from 76.6 µM), without a hit: top-dose activity change, negative = inhibition, hits mostly inhibitors. 390,000 compounds, 0.093% hits. AID 602179, 2012; further: potency means the concentration at half of the fitted maximal effect; on the % scale 0 is the no-effect control and ±100 the full control effect; nearly all actives have a fitted effect of over 65% in size
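IDH1-R132H (0.5 ug/mL) preincubated 30 min with compound, then NADPH (0.016 mM) and alpha-KG (2 mM) added; 80 min at RT, pH 7.5. Remaining NADPH coupled via diaphorase/resazurin to fluorescence (540/590 nm); concentration-response curves normalized to no-enzyme control.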
B2AR arrestin: qHTS assay of beta-arrestin-biased ligands of beta2-adrenergic receptor; Potency, µM (series often up to 46.1 µM), for the others: top-dose activation, usual class: activators; AID 492947, 2010; Beta-2 adrenergic receptor (Homo sapiens), P07550; 330,000 compounds, 0.02% hits; beta-arrestin recruitment to beta2AR, cell-based reporter;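 further: potency means the concentration at half of the fitted maximal effect; 0% = DMSO controls and full agonism = EC100 isoproterenol or metaproterenol; nearly all actives have a fitted effect of over 65% in size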
Target sequence (P07550 whole entry, looked up): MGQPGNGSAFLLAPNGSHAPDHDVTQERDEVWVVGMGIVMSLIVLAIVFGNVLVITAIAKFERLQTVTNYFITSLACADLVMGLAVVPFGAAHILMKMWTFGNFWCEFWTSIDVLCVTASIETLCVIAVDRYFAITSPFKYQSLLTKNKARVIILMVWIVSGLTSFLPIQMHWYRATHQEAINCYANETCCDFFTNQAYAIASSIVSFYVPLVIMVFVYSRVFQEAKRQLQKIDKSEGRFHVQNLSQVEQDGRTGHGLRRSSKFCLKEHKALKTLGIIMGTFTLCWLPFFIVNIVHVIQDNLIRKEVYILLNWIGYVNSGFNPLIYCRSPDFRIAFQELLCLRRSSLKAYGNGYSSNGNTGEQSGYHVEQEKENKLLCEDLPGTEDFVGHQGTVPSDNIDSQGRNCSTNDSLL
* hit, by the source's call; ? = inconclusive; / = not tested or not shown; [ ] = remark or other dose. Unless noted, the call rests on the fitted dose curve; in most records, active means well fitted curve in the direction sought with a large enough effect; inconclusive means small, poorly fitted or top-dose-only effect, or another doubt; inactive means no such curve, though single readings can be large; an effect the other way counts as inactive or inconclusive.

SMILES | D3 ag | DRD3 antagonist | a7 integrin act | mIDH1 inhibitor | B2AR arrestin
CCCn1c(CCCNC(=O)c2ccccc2OC)nc2ccccc21 | -22 | / | / | 18% | /
CC1Oc2cc3oc4c(O)c5c(cc4c(=O)c3c(O)c2C1(C)C)C=CC(C)(C)O5 (configuration not stated) | 44* | 42 | 12% | 6% | /
C/C(=N/N=C(\C)c1ccccc1O)c1ccccc1O | 4 | 7 | -17% | -2% | -1%
Cc1nc2c([nH]1)C1(CCN(Cc3ccccc3)CC1)C(C#N)=C(N)O2 | 0 | -7 | 13µM* | -1% | 0%
Cc1ccc(C2NC(=O)c3c(sc4c3CCN(C)C4)N2)s1 (configuration not stated) | -25 | -55* | 2% | -5% | 0%
COC(=O)Cc1ccc(N(Cc2ccccc2F)S(=O)(=O)c2ccc(Cl)cc2)cc1 | -7 | -56* | -3% | 8% | 0%
CC1CCCN(C(=O)CSc2nnc(-c3cccnc3)n2C2CCCCC2)C1 (configuration not stated) | 8 | 12 | 12% | 6% | 0%
CCOc1ccccc1CNC(=O)Cn1cc2c(n1)-c1c(oc(C(=O)N3CCCC3)c1C)CC2 | 6 | / | / | 19% | /
Cc1nc2c(cnn2-c2ccccc2)c(=O)n1/N=C/c1ccccc1 | 12 | 22 | 10µM* | 21% | 0%
COc1ccc(C)cc1NC(=O)c1cc(S(=O)(=O)N2CCN(c3cccc(C)c3C)CC2)ccc1F | -4 | / | / | -5% | /
CCn1ncc(/C=N/N=C2\CCC3C4CCc5cc(O)ccc5C4CCC23C)c1C (configuration not stated) | 34* | 88 | 13% | 0% | 0%
COc1ccc(Nc2nc(OC)nc(OC)n2)cc1 | 0 | 6 | 14% | -7% | 0%
O=[N+]([O-])c1ccc(S(=O)Cc2ccccc2)c([N+](=O)[O-])c1 (configuration not stated) | -39 | -102* | -54% | -5% | /
COc1ccc(-c2c(C)c3ccc(O)c(CN4CCOCC4)c3oc2=O)cc1OC | 3 | / | / | -10% | /
O=C(CCC1N=C2c3ccccc3N=C(SCC(=O)Nc3ccc(F)cc3)N2C1=O)NCc1ccco1 (configuration not stated) | -3 | / | / | 18% | /
Cc1onc(-c2ccccc2Cl)c1C(=O)NCc1ccccn1 | 2 | -58* | 2%[7.66 µM] | 5% | 0%
CCCCNc1cc(C)nc(NCc2ccccc2)n1 | -11 | -63* | -64% | 5% | 0%
FC(F)(F)c1cc(-c2cccs2)nc(N2CCOCC2)n1 | 5 | -58* | 26% | 6% | -1%
Cc1ccc2oc(C(=O)Nc3c(C(=O)c4ccc(C)c(F)c4)oc4ccccc34)cc(=O)c2c1 | -11 | / | / | 10% | /
COc1ccc(C2/C=C\CN(C(=O)C3CCCC3)[C@H](Cc3ccccc3)C(=O)N2Cc2ccc(F)cc2)cc1 (some centres not stated) | -22 | -68* | -26% | 6% | 0%
CC1=C(C(=O)OC2CCCCC2)C(c2ccc(C)o2)C2=C(CCCC2=O)N1 (configuration not stated) | 1 | -50* | -16% | 8% | -1%
COc1ccc([C@H]2/C=C\CN(C(=O)c3ccccc3)[C@@H](C)C(=O)N2Cc2ccc(F)cc2)cc1 | 1 | 0 | 8% | -8% | /
C[C@@H]1CCCCCCCCC(=O)OCCN(C(=O)OC(C)(C)C)[C@H](C)CCCCCCCCC(=O)OCCN(C(=O)OC(C)(C)C)[C@H](C)CCCCCCCCC(=O)OCCN1C(=O)OC(C)(C)C | 0 | 0 | 5% | 9% | 0%
COc1cc(OC)c(NC(=O)Cc2c(C(=O)O)c(C)cn2C)cc1Cl | 1 | / | / | 28% | /
COc1cnc(-c2ccccn2)nc1Oc1ccc(Cl)c2ccccc12 | -7 | -94* | -38% | 4% | 0%
Cc1ccc(OCCCCCN2CCOCC2)c(Cl)c1 | -21 | ? | -17% | -2% | /
O=C(O)c1cccc(S(=O)(=O)Nc2ccc3oc(=O)sc3c2)c1 | -2 | -87* | 2% | 0% | 0%
O=C(/C=C/c1cccc([N+](=O)[O-])c1)NC(=S)Nc1ccc(CN2CCOCC2)cc1 | -56 | -58* | -10% | 5% | -1%
O=C(Oc1c(CN2CCOCC2)cc(Cl)c2cccnc12)c1ccccc1Br | -28 | -80* | -60% | 1% | ?
CNc1c(NC(=O)c2cc(OC)cc(OC)c2)c(=O)oc2ccccc12 | 6 | / | / | 1% | /
